Test systems include T-47D breast; BT-549 breast; MDA-MB-435 melanoma; SW-620 colon; MCF7 breast; HCT-116 colon; HCC-2998 colon; KM12 colon.
What all share (test): NCI-60 one-dose screen, 48 h (100 = growth as untreated, 0 = no growth, -100 = all killed)
Common to all, as to conditions: 10 µM unless noted

Compounds without any hit were thinned out: in the full panel of roughly 83,000, 20% have a hit.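 Activity criterion: percent growth below 10, measured after cells in 96-well plates were exposed to a single compound concentration for 48 hours.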 A number with no mark means an inactive call. The source made the active and inactive calls.

In the case of `CN(C)c1ccc2cc(-c3ccccc3F)c(N)nc2c1`, the growth with T-47D breast is 27.1%; with BT-549 breast, 25.5%; in the test on MDA-MB-435 melanoma, -9.25% (active); in the test on SW-620 colon, 30%; with MCF7 breast it was 27%; in the test with HCT-116 colon, 22.4%. Also, the growth with HCC-2998 colon is 54.3%; in the test with KM12 colon, 26%.

As to `c1ccc([P+](CCCc2n(Cc3ccc4ccccc4c3)c3ccccc3[n+]2Cc2ccc3ccccc3c2)(c2ccccc2)c2ccccc2)cc1`, the growth was 56.9% in the test on T-47D breast; 68.1% with BT-549 breast; 25.2% in the test with MDA-MB-435 melanoma; 35.2% in the test on SW-620 colon; 73.9% with MCF7 breast; 24.2% with HCT-116 colon. For the same compound, the results for the growth with HCC-2998 colon and in the test on KM12 colon were 53.9% and 32.2%, respectively.

With `N[C@H]1CCC[C@@H]1NCCCCN1C(=O)c2cccc3cccc(c23)C1=O`, the growth with T-47D breast was 82.6%; with BT-549 breast, 74.1%; with MDA-MB-435 melanoma, 89.5%; with SW-620 colon, 30%; in the test on MCF7 breast, 52.8%; with HCT-116 colon, 32%. Also, the growth in the test on HCC-2998 colon was 53.9%; in the test with KM12 colon, 48.4%.

Turning to `COc1cc(NC(=O)c2cc(O)c(CC=C(C)C)c(O)c2)cc2c1O[C@]1(C)CC[C@@H](O)C(C)(C)[C@H]1C2`, the growth was 7.15% (active) with T-47D breast; 8.48% (active) in the test with BT-549 breast; 24.2% in the test with MDA-MB-435 melanoma; 14.7% in the test with SW-620 colon; 10.5% with MCF7 breast; 48.7% in the test on HCC-2998 colon. In the test on KM12 colon, the growth was 31.1%.

As to `CC(C)(C)OC(=O)N1Cc2cc3ccccc3nc2C1CO` (stereo not drawn), the growth in the test with T-47D breast is 103%; in the test with BT-549 breast, 85%; in the test on MDA-MB-435 melanoma it was 88.1%; in the test with SW-620 colon it was 94.5%; with MCF7 breast, 90.7%; with HCT-116 colon, 98.4%. In addition, the growth in the test with KM12 colon was 106%.

As to `CCCc1cc(=O)oc2c3c(c4c(c12)OC(C)(C)C=C4)O[C@@H](C)[C@H](C)C3=O`, the growth is 41.5% with T-47D breast; 68.7% in the test with BT-549 breast; 96.2% in the test on MDA-MB-435 melanoma; 71.6% in the test with SW-620 colon; 56.4% with MCF7 breast; 35.8% in the test with HCT-116 colon. For the same compound, the growth in the test with KM12 colon is 70.4%.

For the compound `CCNCCNc1cc(-c2ccc(F)cc2)c(C#N)c2nc3ccccc3n12`, the growth with T-47D breast is 21.3%; with BT-549 breast, 70.9%; in the test with MDA-MB-435 melanoma, -62.7% (active); in the test on SW-620 colon it was 10.8%; in the test with HCT-116 colon, 24.5%; with HCC-2998 colon, 53.5%. The growth in the test on KM12 colon is 66.4%.

Take `COc1ccc(C2CC(c3cnccn3)=NN2)cc1OC` (stereo not drawn): the growth was 98.7% with T-47D breast; 83.1% with BT-549 breast; 117% in the test on MDA-MB-435 melanoma; 109% with SW-620 colon; 92.8% in the test with MCF7 breast; 99.4% with HCC-2998 colon. Besides, the growth in the test with KM12 colon is 109%.

For the compound `CCOC(=O)c1c2c(c(C)n1C)-c1nn(Cc3ccc(OC)cc3)cc1CC2`, the growth was 64.4% with T-47D breast; 271% in the test on BT-549 breast; 100% with MDA-MB-435 melanoma; 96.9% with SW-620 colon; 84.4% in the test on HCT-116 colon; 109% in the test with HCC-2998 colon. For the same compound, the growth in the test on KM12 colon was 92.4%.

With `O=C(NC(=S)Nc1ccc(-c2nc3ccccc3[nH]2)cc1)c1ccc2ccccc2c1`, the growth in the test on T-47D breast was 18.5%; in the test on BT-549 breast, 4.76% (active); in the test on MDA-MB-435 melanoma, 22.6%; in the test with SW-620 colon, 34.2%; in the test on MCF7 breast, 36.4%; in the test on HCC-2998 colon it was 66.2%. Also, the growth in the test on KM12 colon was 31.3%.

On to `CC(=O)Nc1nccs1`, for which the growth is 97.7% in the test with T-47D breast; 112% in the test with BT-549 breast; 106% in the test on MDA-MB-435 melanoma; 92.5% with SW-620 colon; 101% in the test on HCT-116 colon; 102% in the test with HCC-2998 colon. The growth in the test with KM12 colon was 96%.

Regarding `CSc1ncc(C)c(Nc2ccc(Cl)cc2)n1`, the growth with T-47D breast was 119%; with BT-549 breast, 87.1%; in the test on MDA-MB-435 melanoma it was 106%; with SW-620 colon it was 102%; in the test with HCT-116 colon, 94.2%; in the test with HCC-2998 colon, 113%. Also, the growth with KM12 colon was 100%.

In the case of `Cl.Fc1c[c-]c(-c2ccccn2)c(F)c1.[Pt].c1ccc([PH+](c2ccccc2)c2ccccc2[PH+](c2ccccc2)c2ccccc2)cc1`, the growth is -80.2% (active) in the test with T-47D breast; -70.2% (active) with BT-549 breast; -93.5% (active) in the test on MDA-MB-435 melanoma; -81.6% (active) with SW-620 colon; -68% (active) in the test on HCT-116 colon; -76.6% (active) in the test with HCC-2998 colon. Besides, the growth with KM12 colon was -90.6% (active).

On to `N=C(N)c1ccc(-c2ccc(-c3ccc(Cl)cn3)s2)cc1`, for which the growth in the test on T-47D breast was 55.4%; with BT-549 breast, 82.6%; with MDA-MB-435 melanoma it was -52.6% (active); with SW-620 colon it was -28.3% (active); in the test with HCT-116 colon, -67.6% (active); with HCC-2998 colon, -61.5% (active). In the test on KM12 colon, the growth was 1.88% (active).

Turning to `CCCCCCNCc1cc(C(C)(C)C)cc(CNCCCCCC)c1O`, the growth with T-47D breast is -41.6% (active); with BT-549 breast, -81% (active); in the test on MDA-MB-435 melanoma, -82.8% (active); in the test on SW-620 colon, -69.6% (active); in the test on HCT-116 colon, -90.8% (active); in the test with HCC-2998 colon, -85.2% (active). Besides, the growth in the test with KM12 colon is -83% (active).

In the case of `NS(=O)(=O)Oc1ccc(NC(=O)C23CC4CC(CC(C4)C2)C3)cc1Cl`, the growth in the test on T-47D breast is 75.4%; in the test with BT-549 breast, 99.3%; in the test with MDA-MB-435 melanoma, 99.5%; in the test on SW-620 colon it was 106%; in the test on HCT-116 colon, 107%; with HCC-2998 colon, 103%. In addition, in the test with KM12 colon, the growth was 95.8%.

For the compound `Cc1cc(=O)[nH]c(N/N=C/c2cc(Br)ccc2O)n1`, the growth is 25% in the test with T-47D breast; 17.2% in the test with BT-549 breast; 47.3% in the test with MDA-MB-435 melanoma; 40.3% in the test with SW-620 colon; 1.32% (active) in the test with MCF7 breast; 32.5% in the test with HCC-2998 colon. The growth with KM12 colon was 34.6%.

Regarding `COC(=O)[C@]12CC[C@@H](C)[C@H](C)[C@@H]1C1=CC[C@@H]3[C@@]4(C)C(C=O)=C[C@@](C)(CO)C4=CC[C@@]3(C)[C@]1(C)CC2`, the growth in the test on T-47D breast is 20.8%; in the test on BT-549 breast it was 27.7%; in the test with MDA-MB-435 melanoma, 39.6%; in the test on SW-620 colon, 27.9%; in the test with MCF7 breast it was 18.1%; in the test with HCC-2998 colon, 16.1%. In the test with KM12 colon, the growth was 21.6%.

As for `CCN(CC)S(=O)(=O)c1ccc(O)c(NC(=O)c2[nH]c(C)c(C(C)=O)c2CCc2ccc(Cl)cc2)c1`, the growth in the test on T-47D breast is 13%; in the test on BT-549 breast it was 40.5%; in the test with MDA-MB-435 melanoma it was 43.4%; in the test with SW-620 colon, 61.5%; with HCT-116 colon, 28.1%; with HCC-2998 colon, 76.3%. Besides, the growth with KM12 colon was 29.8%.

Regarding `CSc1nc(N)c(CNC(C)c2ccccc2)c(=O)n1C` (stereo not drawn), the growth with T-47D breast is 97.2%; with BT-549 breast, 96.1%; in the test on MDA-MB-435 melanoma it was 98.4%; in the test on SW-620 colon it was 107%; in the test with MCF7 breast, 93.5%; in the test with HCC-2998 colon, 101%. For the same compound, the growth with KM12 colon was 106%.

On to `O=[N+]([O-])c1ccc(-c2cc3c(Nc4ccc(Cl)c(C(F)(F)F)c4)ncnc3s2)cc1`, for which the growth with T-47D breast is -6.08% (active); in the test with BT-549 breast it was 8.01% (active); with MDA-MB-435 melanoma, 5.4% (active); in the test with SW-620 colon, 16.8%; in the test with HCT-116 colon, 6.29% (active); with HCC-2998 colon it was 19.2%.

For the compound `N=C(N)c1ccc(-c2ccc(-c3ccc(Cl)c(Cl)c3)o2)nc1`, the growth was 85.9% in the test with T-47D breast; 94.9% with BT-549 breast; -52.1% (active) with MDA-MB-435 melanoma; -69.8% (active) with SW-620 colon; -57.8% (active) with HCT-116 colon; 77.8% with HCC-2998 colon.

As to `CC(c1ccc(-n2cccn2)cc1)c1cnc(N2CCc3ccc(C(N)=O)cc3C2)s1` (stereo not drawn), the growth in the test on T-47D breast was 2.07% (active); in the test with BT-549 breast, 12%; with MDA-MB-435 melanoma, 40.4%; in the test with SW-620 colon it was 97.3%; with HCT-116 colon it was 40.6%; in the test with HCC-2998 colon, 80.9%. Besides, the growth in the test on KM12 colon was 68.2%.

`O=C(/C=C/C12c3ccccc3C(c3ccccc31)C1C(=O)N(c3ccccc3)C(=O)C12)c1ccc(Cl)cc1` (stereo not drawn): the growth with T-47D breast is 30.4%; in the test with BT-549 breast, 16.1%; with MDA-MB-435 melanoma it was 0.197% (active); with SW-620 colon, 7.56% (active); in the test on HCT-116 colon, -18% (active); in the test with HCC-2998 colon, -24% (active). For the same compound, in the test on KM12 colon, the growth was 7.23% (active).

As to `c1ccc(-c2oc3ccccc3c2-c2ccccc2)cc1`, the growth with T-47D breast is 75.7%; in the test with BT-549 breast, 106%; in the test with MDA-MB-435 melanoma, 99.5%; in the test on SW-620 colon it was 105%; in the test with HCT-116 colon it was 98.5%; with HCC-2998 colon, 111%. Further, in the test with KM12 colon, the growth was 104%.

With `CC/C=C/[C@@H]1C=C[C@@H]2CCC[C@H]2[C@@H]1CC[C@H](O)[C@H](C)N`, the growth was -45.4% (active) in the test with T-47D breast; 85.9% with BT-549 breast; -89.3% (active) in the test with MDA-MB-435 melanoma; -67.2% (active) with SW-620 colon; -76.2% (active) in the test with HCT-116 colon; -88.6% (active) with HCC-2998 colon. In the test with KM12 colon, the growth was -85.1% (active).

The values above are taken from PubChem BioAssay (NCI).
